The list is not random: actives were taken first. Their share in the collection is about 11%.
HP1b chromo inh – blocks HP1-beta chromodomain binding to methylated histone tails; actives 0.56% (n = 390,000); Potency, µM (titrated, usually from 114 µM), actives largely listed as inhibitors; P83916; AlphaScreen HP1-beta / biotin-H3K9me3 peptide binding; AID 540317; also: nearly all actives have a fitted effect of over 70% in size
Target sequence (P83916 whole entry, looked up): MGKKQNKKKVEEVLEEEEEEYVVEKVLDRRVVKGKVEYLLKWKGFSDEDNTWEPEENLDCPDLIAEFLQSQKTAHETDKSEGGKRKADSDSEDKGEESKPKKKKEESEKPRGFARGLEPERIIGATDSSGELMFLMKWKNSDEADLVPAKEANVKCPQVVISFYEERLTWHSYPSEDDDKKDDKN
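AlphaScreen: HP1-beta (50 nM) preformed 30 min with biotin-H3(1-18)K9me3 peptide (50 nM) in PBS pH 7.4, 0.01% Tween-20. Compound added for 30 min at RT, then streptavidin donor/nickel chelate acceptor beads (10 ug/mL) for 30 min.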
JMJD2A Tudor inh – JMJD2A Tudor domain (human) inhibition; Potency, µM (series often up to 114 µM), most hits filed as inhibitors; O75164; AID 504339; actives 4.4% (n = 390,000); AlphaScreen JMJD2A-Tudor / H3K4me3 peptide binding; also: nearly all actives have a fitted effect of over 50% in size
BAZ2B inh – BAZ2B (human) inhibition | Q9UIF8 | AlphaScreen BAZ2B-H3K14Ac peptide displacement | Potency, µM (doses to about 114 µM), hits mostly inhibitors | actives 4.4% (n = 360,000); also: nearly all actives have a fitted effect of over 60% in size
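AlphaScreen luminescence quantifies BAZ2B engagement of H3K14Ac peptide; the protein and biotinylated peptide are both at 50 nM final, buffer PBS pH 7.4 with 0.01% Tween-20, all steps at room temperature.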
G9a block – G9a (human) methyltransferase inhibition. AID 504332. G9a H3K9 monomethylation, AlphaScreen, 2 h. Q96KQ7. Potency, µM (highest dose often 102 µM), hits mostly inhibitors. actives 8.8% (n = 350,000); also: nearly all actives have a fitted effect of over 75% in size
Target sequence (Q96KQ7 913-1193 limits assumed): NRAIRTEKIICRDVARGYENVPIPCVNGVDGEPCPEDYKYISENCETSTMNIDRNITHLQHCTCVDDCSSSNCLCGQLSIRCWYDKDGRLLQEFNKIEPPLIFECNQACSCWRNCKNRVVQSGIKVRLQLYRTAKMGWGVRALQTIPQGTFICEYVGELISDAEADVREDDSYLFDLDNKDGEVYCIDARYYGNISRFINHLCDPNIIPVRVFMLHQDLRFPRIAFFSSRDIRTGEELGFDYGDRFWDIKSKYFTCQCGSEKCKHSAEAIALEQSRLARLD
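G9a (20 nM) was preincubated 15 min with compound, then reacted 2 h at room temperature with 500 nM biotin-H3K9 peptide and 20 µM SAM. Monomethyl-H3K9 detected by AlphaScreen using anti-H3K9me1 antibody.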
L3MBTL1 inh – inhibitors of human L3MBTL1 | Q9Y468 | AlphaScreen L3MBTL1–H3K9me1 peptide binding | Potency, µM (highest dose often 57.1 µM), most hits filed as inhibitors | actives 0.66% (n = 230,000) | AID 485360; also: nearly all actives have a fitted effect of over 60% in size
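AlphaScreen proximity signal between nickel-chelate acceptor and streptavidin donor beads (final 10 ug/mL) reports binding of 50 nM L3MBTL1 to 75 nM biotin-H3 K9me1 peptide; complex incubated with compounds 30 min at room temperature; cefsulodin titration as control.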
Of the large screens only hits and unclear results are named; the others gave an inactive call. Calls follow the shape of the dose curve; as a rule, active = well fitted inhibition curve with a large enough effect; inconclusive = small, poorly fitted or top-dose-only effect; inactive = no such curve, though single readings can be large or run the other way.

Cc1cccc2sc(N(CCCN(C)C)C(=O)c3ccc(S(=O)(=O)N4CCc5ccccc5C4)cc3)nc12	none (no result: G9a block, L3MBTL1 inh)
COc1ccc(C2C(C(=O)O)CCC(=O)N2c2ccc(C)cc2)cc1OC (centres undefined)	none (no result: L3MBTL1 inh)
O=C(CC1N=C2c3ccccc3N=C(SCC(=O)Nc3cccc(C(F)(F)F)c3)N2C1=O)NCc1cccs1 (centres undefined)	none (no result: L3MBTL1 inh)
O=C1C=CC(=O)N1N(c1ccccc1)c1ccccc1	HP1b chromo inh inconclusive, JMJD2A Tudor inh 17.8µM, BAZ2B inh 31.6µM, G9a block 1.78µM
O=C(c1ccco1)N(Cc1cccc(F)c1)C1CCS(=O)(=O)C1 (centres undefined)	BAZ2B inh 56µM (no result: L3MBTL1 inh)
CCCCNC(=O)CSc1nc(Cc2ccccc2)nc2ccccc12	none
CCC(C)Nc1ccc(NC(C)CC)cc1 (centres undefined)	HP1b chromo inh inconclusive, JMJD2A Tudor inh 40µM, BAZ2B inh 35µM, L3MBTL1 inh inconclusive
Clc1nccnc1N/N=C/c1ccc(Br)cc1	BAZ2B inh inconclusive
N/C(=N\OC(=O)/C=C/c1ccccc1Cl)c1cccnc1	none
COC(=O)c1cccc(C(=O)N2CCCC(Nc3ccc(C)c(C)c3)C2)c1 (centres undefined)	BAZ2B inh inconclusive, G9a block 50µM (no result: L3MBTL1 inh)
CCSc1nc(-c2ccc(Cl)cc2)nc2c1Cc1c(CO)cnc(C)c1O2	G9a block inconclusive (no result: L3MBTL1 inh)
Cc1c(-c2ccc(Br)cc2)nc2ccccn12	G9a block 45µM
CCCS(=O)(=O)c1c(S(=O)(=O)CCC)c2cnccn2c1C(=O)c1ccc(OC)cc1	G9a block 50.1µM
Cc1ccc(OCC(=O)NNC(=S)NC(=O)C(C)(C)C)c(Br)c1	JMJD2A Tudor inh inconclusive, G9a block 25µM
O=C(NCc1n[nH]c(=S)n1-c1ccccc1)c1cccs1	JMJD2A Tudor inh 16µM, G9a block 22µM
C[n+]1ccccc1/C=C/c1ccc([N+](=O)[O-])cc1	G9a block 25.1µM (no result: L3MBTL1 inh)
CCc1cc(=O)n2c([nH]c3ccccc32)c1C#N	none (no result: L3MBTL1 inh)
O=C1OCC(CO)(CO)N=C1NNc1cc(Cl)ccc1Cl	G9a block 50µM
Cc1ccc(-n2cc(CN3CCC(O)(c4ccccn4)CC3)c(-c3ccc(F)cc3)n2)cc1	BAZ2B inh inconclusive, G9a block inconclusive
CCOc1ccc(C2C(C(=O)c3ccco3)=C(O)C(=O)N2CCCn2ccnc2)cc1 (centres undefined)	JMJD2A Tudor inh 44.7µM, G9a block inconclusive
Cc1ccc(N(Cc2ccccc2F)S(C)(=O)=O)cc1C	BAZ2B inh 56µM (no result: L3MBTL1 inh)
COc1ccc(CC(=O)Nc2cc(NC(=O)Cc3ccc(OC)c(OC)c3)cc(C(=O)O)c2)cc1OC	BAZ2B inh inconclusive (no result: G9a block)
COc1ccc(NC(=O)CSc2nn3c(=O)c(C)nnc3s2)cc1	JMJD2A Tudor inh inconclusive (no result: L3MBTL1 inh)
CCOC(=O)c1ccc(NC(=O)c2nn(C)c3c2COc2ccccc2-3)cc1	JMJD2A Tudor inh inconclusive, BAZ2B inh inconclusive, G9a block 14µM (no result: L3MBTL1 inh)
Cc1ccc(S(=O)(=O)NCc2ccccn2)cc1C	none
CCOC(=O)N1CCN(C2CCCN(C(=O)c3ccccc3C(F)(F)F)C2)CC1 (centres undefined)	G9a block 71µM (no result: L3MBTL1 inh)
CCOc1ccc(NC(=O)Cn2c(=O)n(CCc3ccccc3)c(=O)c3c4c(sc32)CN(C(C)=O)CC4)cc1	none (no result: L3MBTL1 inh)
CCOc1ccccc1N(C)C(=O)c1cc(S(=O)(=O)NCc2ccc(C)cc2)ccc1F	none (no result: L3MBTL1 inh)
O=C(NCc1n[nH]c(=S)n1-c1cccc(Cl)c1)c1cccs1	HP1b chromo inh inconclusive, JMJD2A Tudor inh 20µM, G9a block 20µM
O=Cc1c(NCCN2CCCC2)c2ccccc2[nH]c1=O	JMJD2A Tudor inh inconclusive, G9a block 10µM
Cc1ccc(-n2nc(C(=O)Nc3ccc(Br)cc3C)c(=O)n(C)c2=O)cc1	none (no result: L3MBTL1 inh)
CCOc1ccc(CN2CCNC(=O)C2CC(=O)NC2CCOCC2)cc1 (centres undefined)	none (no result: L3MBTL1 inh)
COc1cccc(CN2CCN(Cc3cc(OC)c(OC)cc3OC)CC2)c1	HP1b chromo inh 18µM, JMJD2A Tudor inh 1.6µM, BAZ2B inh 20µM, G9a block 45µM (no result: L3MBTL1 inh)
COc1cccc(C(=O)CC2(O)C(=O)Nc3ccc(Cl)cc32)c1 (centres undefined)	none (no result: L3MBTL1 inh)
COc1ccccc1CNC(=O)Cn1c(=O)oc2cc(S(=O)(=O)N3CCC(C)CC3)ccc21	none (no result: L3MBTL1 inh)
COc1cccc(C(c2sc3ncnn3c2O)N2CC(C)OC(C)C2)c1 (centres undefined)	none
CCOC(=O)c1ccc(NC(=O)c2c(NCc3sccc3C)sc3c2CCCCC3)cc1	JMJD2A Tudor inh 56µM, BAZ2B inh 45µM, G9a block 8.9µM (no result: L3MBTL1 inh)
CC(C)CCN1NC2(CCCC(C)C2)NC1=S (centres undefined)	G9a block 22µM
CCCOC(=O)c1cc(-c2ccc(C=O)o2)ccc1Cl	G9a block inconclusive
CCOc1ccc(NC(=O)C(=O)NCCc2csc(-c3ccc(F)cc3)n2)cc1	JMJD2A Tudor inh inconclusive (no result: L3MBTL1 inh)
Cc1nn(-c2ccc(N3CCCC3)nn2)c(C)c1CCC(=O)N1CCN(c2ccccc2)CC1	BAZ2B inh inconclusive (no result: L3MBTL1 inh)
Cc1cc(C)c(C)c(SCC(=O)Nc2oc(C)c3c(C)n[nH]c(=O)c23)c1C	G9a block 3.98µM
CCN(CCCNC(=O)c1cn(CC)c2ccc(S(=O)(=O)N(C)C)cc2c1=O)c1cccc(C)c1	JMJD2A Tudor inh inconclusive, BAZ2B inh inconclusive, G9a block 35µM
